# Tests used:
# [1] = biological target: Sphingosine kinase 1 (Homo sapiens) (UniProt Q9NYA1); conditions: at 1 µM;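 further: mean SPHK1 inhibition value reported from the GSK PKIS kinase panel screen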
# [2] = biological target: T1, Sphingosine kinase 2 (Homo sapiens) (UniProt Q9NRA0); conditions: at 0.1 µM
# T1 sequence (whole entry): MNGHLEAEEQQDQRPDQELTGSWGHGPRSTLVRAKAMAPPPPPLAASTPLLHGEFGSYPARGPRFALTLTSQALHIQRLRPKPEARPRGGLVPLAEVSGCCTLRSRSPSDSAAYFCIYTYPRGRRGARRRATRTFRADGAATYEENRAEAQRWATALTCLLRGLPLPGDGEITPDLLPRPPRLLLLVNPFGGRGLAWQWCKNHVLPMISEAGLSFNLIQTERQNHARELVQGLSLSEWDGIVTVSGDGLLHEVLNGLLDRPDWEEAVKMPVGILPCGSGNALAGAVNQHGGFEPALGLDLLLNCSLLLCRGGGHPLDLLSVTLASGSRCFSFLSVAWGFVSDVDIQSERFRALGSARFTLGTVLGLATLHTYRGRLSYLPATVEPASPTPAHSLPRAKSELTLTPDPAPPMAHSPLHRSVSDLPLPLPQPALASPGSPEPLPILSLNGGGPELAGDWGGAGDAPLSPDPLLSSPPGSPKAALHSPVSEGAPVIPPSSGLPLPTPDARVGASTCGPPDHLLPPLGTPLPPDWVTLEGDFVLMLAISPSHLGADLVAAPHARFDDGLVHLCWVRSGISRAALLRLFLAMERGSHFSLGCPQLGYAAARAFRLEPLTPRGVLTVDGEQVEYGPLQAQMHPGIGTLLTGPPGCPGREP
# [3] = biological target: T1, Sphingosine kinase 2 (Homo sapiens); conditions: at 1 µM
# [4] = biological target: Casein kinase II subunit alpha (Homo sapiens) (UniProt P68400); conditions: at 0.1 µM
# [5] = biological target: Casein kinase II subunit alpha (Homo sapiens) (UniProt P68400); conditions: at 1 µM
# [6] = biological target: T2, Inhibitor of nuclear factor kappa-B kinase subunit alpha (Homo sapiens) (UniProt O15111); conditions: at 0.1 µM
# T2 sequence (whole entry): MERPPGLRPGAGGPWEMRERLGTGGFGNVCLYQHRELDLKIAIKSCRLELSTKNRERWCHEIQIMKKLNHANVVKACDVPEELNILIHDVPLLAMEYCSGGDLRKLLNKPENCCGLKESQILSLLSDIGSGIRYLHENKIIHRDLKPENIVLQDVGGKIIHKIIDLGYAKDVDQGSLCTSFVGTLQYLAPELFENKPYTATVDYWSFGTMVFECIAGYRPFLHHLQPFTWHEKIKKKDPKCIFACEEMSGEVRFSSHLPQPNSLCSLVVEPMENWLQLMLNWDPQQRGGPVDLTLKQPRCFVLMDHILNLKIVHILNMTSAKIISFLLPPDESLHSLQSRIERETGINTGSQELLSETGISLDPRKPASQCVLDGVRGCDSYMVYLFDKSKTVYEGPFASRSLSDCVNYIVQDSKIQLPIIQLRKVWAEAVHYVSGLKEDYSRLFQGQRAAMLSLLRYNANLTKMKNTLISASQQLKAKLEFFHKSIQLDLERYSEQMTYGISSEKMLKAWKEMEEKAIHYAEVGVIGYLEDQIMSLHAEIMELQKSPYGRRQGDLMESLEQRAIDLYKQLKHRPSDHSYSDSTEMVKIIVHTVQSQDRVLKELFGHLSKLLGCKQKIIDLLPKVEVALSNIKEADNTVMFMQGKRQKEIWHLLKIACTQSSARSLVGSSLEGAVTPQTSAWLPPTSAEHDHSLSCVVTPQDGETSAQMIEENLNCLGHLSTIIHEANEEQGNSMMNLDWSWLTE
# [7] = biological target: T2, Inhibitor of nuclear factor kappa-B kinase subunit alpha (Homo sapiens); conditions: at 1 µM
# [8] = biological target: T3, Inhibitor of nuclear factor kappa-B kinase subunit beta (Homo sapiens) (UniProt O14920); conditions: at 0.1 µM
# T3 sequence (whole entry): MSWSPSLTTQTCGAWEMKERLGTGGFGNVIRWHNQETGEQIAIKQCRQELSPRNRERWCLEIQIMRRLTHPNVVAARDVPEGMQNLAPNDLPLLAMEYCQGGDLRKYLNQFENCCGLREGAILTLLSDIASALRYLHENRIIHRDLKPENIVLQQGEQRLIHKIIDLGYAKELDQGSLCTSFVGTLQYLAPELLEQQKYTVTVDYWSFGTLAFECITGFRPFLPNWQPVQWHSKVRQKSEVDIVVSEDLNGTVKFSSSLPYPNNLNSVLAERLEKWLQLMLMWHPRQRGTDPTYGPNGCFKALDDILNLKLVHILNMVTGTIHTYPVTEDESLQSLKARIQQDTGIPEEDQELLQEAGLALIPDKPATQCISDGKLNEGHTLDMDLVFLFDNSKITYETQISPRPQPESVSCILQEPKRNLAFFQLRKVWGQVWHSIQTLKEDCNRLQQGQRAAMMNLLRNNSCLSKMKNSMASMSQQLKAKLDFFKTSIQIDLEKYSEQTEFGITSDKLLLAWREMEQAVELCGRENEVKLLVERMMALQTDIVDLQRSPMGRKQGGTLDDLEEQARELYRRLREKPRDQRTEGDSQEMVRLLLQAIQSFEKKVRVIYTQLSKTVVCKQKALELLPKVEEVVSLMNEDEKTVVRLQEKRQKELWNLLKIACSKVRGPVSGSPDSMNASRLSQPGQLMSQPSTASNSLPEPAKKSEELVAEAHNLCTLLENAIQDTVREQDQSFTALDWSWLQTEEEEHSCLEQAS
# [9] = biological target: T3, Inhibitor of nuclear factor kappa-B kinase subunit beta (Homo sapiens); conditions: at 1 µM
# [10] = biological target: T4, Inhibitor of nuclear factor kappa-B kinase subunit epsilon (Homo sapiens) (UniProt Q14164); conditions: at 0.1 µM
# T4 sequence (whole entry): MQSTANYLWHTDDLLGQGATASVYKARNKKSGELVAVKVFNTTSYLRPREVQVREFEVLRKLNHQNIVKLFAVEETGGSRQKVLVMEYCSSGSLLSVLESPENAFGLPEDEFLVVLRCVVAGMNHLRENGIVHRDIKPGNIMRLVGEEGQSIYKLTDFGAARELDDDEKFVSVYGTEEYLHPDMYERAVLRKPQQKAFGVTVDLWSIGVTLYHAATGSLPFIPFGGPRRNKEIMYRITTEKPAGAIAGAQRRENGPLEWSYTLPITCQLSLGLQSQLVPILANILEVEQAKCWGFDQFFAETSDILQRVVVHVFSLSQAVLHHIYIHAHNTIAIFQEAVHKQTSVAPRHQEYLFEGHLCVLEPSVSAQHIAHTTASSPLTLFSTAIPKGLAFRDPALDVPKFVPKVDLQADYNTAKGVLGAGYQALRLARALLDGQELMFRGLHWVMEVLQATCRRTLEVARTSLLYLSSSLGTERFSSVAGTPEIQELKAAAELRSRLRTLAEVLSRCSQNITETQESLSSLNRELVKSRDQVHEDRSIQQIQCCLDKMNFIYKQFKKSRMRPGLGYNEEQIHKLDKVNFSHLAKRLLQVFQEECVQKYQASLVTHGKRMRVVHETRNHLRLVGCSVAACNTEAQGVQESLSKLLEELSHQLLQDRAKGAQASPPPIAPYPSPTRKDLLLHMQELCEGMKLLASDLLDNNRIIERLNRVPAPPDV
# [11] = biological target: T4, Inhibitor of nuclear factor kappa-B kinase subunit epsilon (Homo sapiens); conditions: at 1 µM
# [12] = biological target: T5, Serine/threonine-protein kinase Nek1 (Homo sapiens) (UniProt Q96PY6); conditions: at 0.1 µM
# T5 sequence (whole entry): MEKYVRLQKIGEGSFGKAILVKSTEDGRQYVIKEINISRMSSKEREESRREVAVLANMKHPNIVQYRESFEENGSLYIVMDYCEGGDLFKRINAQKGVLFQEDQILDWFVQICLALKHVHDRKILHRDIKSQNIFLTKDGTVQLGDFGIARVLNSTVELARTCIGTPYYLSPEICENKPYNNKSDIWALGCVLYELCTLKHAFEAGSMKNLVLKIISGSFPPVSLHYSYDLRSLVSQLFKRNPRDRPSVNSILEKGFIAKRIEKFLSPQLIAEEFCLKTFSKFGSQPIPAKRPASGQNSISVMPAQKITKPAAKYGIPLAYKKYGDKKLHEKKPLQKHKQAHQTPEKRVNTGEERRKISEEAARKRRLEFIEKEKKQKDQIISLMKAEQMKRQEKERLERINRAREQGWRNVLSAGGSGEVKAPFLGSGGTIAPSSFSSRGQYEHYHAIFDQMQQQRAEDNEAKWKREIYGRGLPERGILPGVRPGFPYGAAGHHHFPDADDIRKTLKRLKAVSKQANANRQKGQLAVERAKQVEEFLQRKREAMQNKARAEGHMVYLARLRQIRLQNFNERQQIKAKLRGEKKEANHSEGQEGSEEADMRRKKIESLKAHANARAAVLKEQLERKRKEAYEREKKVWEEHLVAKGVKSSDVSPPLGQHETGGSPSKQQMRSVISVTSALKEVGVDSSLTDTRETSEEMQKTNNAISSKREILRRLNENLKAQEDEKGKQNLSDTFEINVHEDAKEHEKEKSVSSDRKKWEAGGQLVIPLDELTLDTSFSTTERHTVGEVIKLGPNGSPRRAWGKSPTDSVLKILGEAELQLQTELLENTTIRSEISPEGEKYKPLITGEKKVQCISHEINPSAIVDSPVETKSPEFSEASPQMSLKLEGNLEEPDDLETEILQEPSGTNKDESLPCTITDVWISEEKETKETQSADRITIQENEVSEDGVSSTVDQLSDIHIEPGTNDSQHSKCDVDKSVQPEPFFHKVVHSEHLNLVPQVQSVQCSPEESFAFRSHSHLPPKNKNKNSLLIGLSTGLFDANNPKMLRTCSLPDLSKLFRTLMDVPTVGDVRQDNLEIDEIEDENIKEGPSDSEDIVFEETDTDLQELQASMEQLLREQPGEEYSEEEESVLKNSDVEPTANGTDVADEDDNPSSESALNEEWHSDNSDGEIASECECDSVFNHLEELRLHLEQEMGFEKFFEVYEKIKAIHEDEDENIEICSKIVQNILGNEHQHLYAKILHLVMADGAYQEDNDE
# [13] = biological target: T5, Serine/threonine-protein kinase Nek1 (Homo sapiens); conditions: at 1 µM
# [14] = biological target: T6, Serine/threonine-protein kinase Nek2 (Homo sapiens) (UniProt P51955); conditions: at 0.1 µM
# T6 sequence (whole entry): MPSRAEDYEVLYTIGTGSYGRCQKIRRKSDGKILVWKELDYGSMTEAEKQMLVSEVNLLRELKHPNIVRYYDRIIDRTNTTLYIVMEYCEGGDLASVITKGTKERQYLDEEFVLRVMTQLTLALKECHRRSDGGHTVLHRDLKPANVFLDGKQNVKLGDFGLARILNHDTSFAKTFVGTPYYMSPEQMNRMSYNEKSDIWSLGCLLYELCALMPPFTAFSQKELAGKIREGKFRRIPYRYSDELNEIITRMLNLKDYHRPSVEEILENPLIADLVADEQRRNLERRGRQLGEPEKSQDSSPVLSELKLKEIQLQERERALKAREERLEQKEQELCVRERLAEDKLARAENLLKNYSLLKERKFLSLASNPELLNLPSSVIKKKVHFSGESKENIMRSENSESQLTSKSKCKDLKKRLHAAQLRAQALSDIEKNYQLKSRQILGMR
# [15] = biological target: T6, Serine/threonine-protein kinase Nek2 (Homo sapiens); conditions: at 1 µM
# [16] = biological target: Serine/threonine-protein kinase Nek6 (Homo sapiens) (UniProt Q9HC98); conditions: at 0.1 µM
# [17] = biological target: Serine/threonine-protein kinase Nek6 (Homo sapiens) (UniProt Q9HC98); conditions: at 1 µM
# [18] = biological target: Serine/threonine-protein kinase Nek7 (Homo sapiens) (UniProt Q8TDX7); conditions: at 0.1 µM
# [19] = biological target: Serine/threonine-protein kinase Nek7 (Homo sapiens) (UniProt Q8TDX7); conditions: at 1 µM
# [20] = biological target: T7, Serine/threonine-protein kinase Nek9 (Homo sapiens) (UniProt Q8TD19); conditions: at 0.1 µM;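 further: reported value is the mean percent inhibition of NEK9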
# T7 sequence (whole entry): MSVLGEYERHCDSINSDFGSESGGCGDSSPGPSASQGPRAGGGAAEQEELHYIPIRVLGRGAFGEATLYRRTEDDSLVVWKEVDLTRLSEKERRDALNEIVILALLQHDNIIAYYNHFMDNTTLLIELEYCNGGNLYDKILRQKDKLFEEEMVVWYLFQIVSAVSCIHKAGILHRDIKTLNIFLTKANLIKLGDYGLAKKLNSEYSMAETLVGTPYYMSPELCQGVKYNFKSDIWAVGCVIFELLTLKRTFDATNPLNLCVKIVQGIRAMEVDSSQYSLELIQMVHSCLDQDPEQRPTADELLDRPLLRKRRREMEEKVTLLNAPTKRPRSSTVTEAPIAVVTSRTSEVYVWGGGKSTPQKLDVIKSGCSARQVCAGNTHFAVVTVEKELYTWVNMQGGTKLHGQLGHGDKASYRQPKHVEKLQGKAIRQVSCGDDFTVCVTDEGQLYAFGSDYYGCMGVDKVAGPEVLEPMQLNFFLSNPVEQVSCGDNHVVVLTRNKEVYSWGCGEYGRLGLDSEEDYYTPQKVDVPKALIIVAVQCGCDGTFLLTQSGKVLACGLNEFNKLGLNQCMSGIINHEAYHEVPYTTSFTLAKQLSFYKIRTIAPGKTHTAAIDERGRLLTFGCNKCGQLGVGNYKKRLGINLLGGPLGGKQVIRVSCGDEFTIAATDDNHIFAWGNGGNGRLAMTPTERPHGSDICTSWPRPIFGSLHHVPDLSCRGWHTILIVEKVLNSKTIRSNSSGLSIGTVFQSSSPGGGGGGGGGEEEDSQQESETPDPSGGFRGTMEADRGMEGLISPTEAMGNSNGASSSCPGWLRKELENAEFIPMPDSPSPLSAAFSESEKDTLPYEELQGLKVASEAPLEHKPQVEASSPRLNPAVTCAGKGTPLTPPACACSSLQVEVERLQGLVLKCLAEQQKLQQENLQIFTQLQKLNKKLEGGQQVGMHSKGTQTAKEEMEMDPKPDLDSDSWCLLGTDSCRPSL
# Serine/threonine-protein kinase Nek6 (Homo sapiens), sequence (Q9HC98 whole entry): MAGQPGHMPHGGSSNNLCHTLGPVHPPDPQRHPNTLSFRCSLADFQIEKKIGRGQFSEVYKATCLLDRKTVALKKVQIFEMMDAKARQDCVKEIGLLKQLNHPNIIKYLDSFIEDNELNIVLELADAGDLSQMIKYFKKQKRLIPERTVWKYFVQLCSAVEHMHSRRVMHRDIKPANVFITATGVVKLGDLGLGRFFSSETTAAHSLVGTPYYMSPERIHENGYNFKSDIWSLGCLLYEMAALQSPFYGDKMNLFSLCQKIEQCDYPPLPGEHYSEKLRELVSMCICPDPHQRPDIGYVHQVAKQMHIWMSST
# Serine/threonine-protein kinase Nek7 (Homo sapiens), sequence (Q8TDX7 whole entry, looked up): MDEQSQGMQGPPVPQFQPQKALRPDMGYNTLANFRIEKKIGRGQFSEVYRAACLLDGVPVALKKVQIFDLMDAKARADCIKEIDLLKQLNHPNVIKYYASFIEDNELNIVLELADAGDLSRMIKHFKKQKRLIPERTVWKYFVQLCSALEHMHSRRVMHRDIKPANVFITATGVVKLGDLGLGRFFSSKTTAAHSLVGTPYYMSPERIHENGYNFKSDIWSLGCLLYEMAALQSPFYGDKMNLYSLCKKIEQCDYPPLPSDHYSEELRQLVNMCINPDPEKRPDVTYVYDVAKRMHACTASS
# Casein kinase II subunit alpha (Homo sapiens), sequence (P68400 whole entry, looked up): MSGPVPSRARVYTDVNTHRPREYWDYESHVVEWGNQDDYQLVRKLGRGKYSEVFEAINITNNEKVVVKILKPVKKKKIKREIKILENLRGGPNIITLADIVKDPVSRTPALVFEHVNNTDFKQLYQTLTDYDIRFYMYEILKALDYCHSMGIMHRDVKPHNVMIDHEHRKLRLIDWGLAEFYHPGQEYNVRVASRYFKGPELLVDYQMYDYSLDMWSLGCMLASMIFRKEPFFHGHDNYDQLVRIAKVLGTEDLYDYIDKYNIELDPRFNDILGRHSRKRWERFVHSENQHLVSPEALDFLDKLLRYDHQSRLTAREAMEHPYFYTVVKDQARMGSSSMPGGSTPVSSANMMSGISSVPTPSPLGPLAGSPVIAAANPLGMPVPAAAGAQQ
# Sphingosine kinase 1 (Homo sapiens), sequence (Q9NYA1 whole entry): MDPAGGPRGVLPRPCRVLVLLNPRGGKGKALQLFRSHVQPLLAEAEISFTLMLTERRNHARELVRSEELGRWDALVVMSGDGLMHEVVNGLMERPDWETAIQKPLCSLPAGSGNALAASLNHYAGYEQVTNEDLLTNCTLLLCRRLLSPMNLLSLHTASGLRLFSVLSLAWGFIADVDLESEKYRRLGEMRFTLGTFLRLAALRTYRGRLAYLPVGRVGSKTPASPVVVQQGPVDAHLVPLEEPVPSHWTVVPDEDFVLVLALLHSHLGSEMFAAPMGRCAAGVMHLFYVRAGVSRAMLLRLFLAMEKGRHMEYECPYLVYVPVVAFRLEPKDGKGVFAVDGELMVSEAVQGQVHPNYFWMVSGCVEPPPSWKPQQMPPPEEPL
compound,measurement,setting,value
NC(=O)Cc1ccccc1Oc1nccc(-c2c(-c3ccc(F)cc3)ncn2C2CCNCC2)n1,inhibition,[1],-2.09%
same,inhibition,[2],0.16%
same,inhibition,[3],0.42%
same,inhibition,[4],1.72%
same,inhibition,[5],2.63%
same,inhibition,[6],8.64%
same,inhibition,[7],0.14%
same,inhibition,[8],4.37%
same,inhibition,[9],3.54%
same,inhibition,[10],2.28%
same,inhibition,[11],0.67%
same,inhibition,[12],1.64%
same,inhibition,[13],4.11%
same,inhibition,[14],2.13%
same,inhibition,[15],4.35%
same,inhibition,[16],0.28%
same,inhibition,[17],1.26%
same,inhibition,[18],3.21%
same,inhibition,[19],2.73%
same,inhibition,[20],10.9%
